Values joined by “and” are separate entries in the source; they are usually repeats but may differ in a detail not shown here. Equal entries are not always repeated. Active and inactive are the calls of the source. The call rests on the fitted dose curve; in most records, active means well fitted inhibition curve with a large enough effect; inconclusive means small, poorly fitted or top-dose-only effect; inactive means flat fitted curve, though single readings scatter.
Experiment: Quantitative high throughput screen for delayed death inhibitors of the malarial parasite plastid, 96 hour incubation.
Settings: P. falciparum luciferase growth
Description: NIH Molecular Libraries Probe Production Network [MLPCN] NIH Chemical Genomics Center [NCGC] MLPCN Grant: R21 NS059500 Assay Provider: David Fidock and Eric Ekland, Columbia University The goal of this screen is to discover new antimalarial compounds that act by inhibiting the development of the apicoplast in the malarial parasite Plasmodium falciparum. The biochemical processes that make this organelle essential for erythrocytic stage parasites are not well understood. However, antibiotics, such as azithromycin and tetracycline, which target the apicoplast translational machinery, have a potent antimalarial effect. […] We have developed a cell-based assay that measures parasite growth based on the expression of an integrated copy of a firefly luciferase reporter. To detect small molecules that cause this 'delayed death' phenotype, erythrocytes infected with the luciferase-expressing parasites were incubated with compounds for either one or two generations, corresponding to 48 and 96 hours, respectively. Compounds that inhibit parasite growth in the second generation, but not the first, should be enriched in antimalarials that target the apicoplast. Growth inhibition is detected by a decrease in luciferase activity
Four microliters of culture medium (RPMI 1640 with 0.5% w/v Albumax (GIBCO), 24 mM sodium bicarbonate and 10 ug/mL gentamycin) were dispensed by a Multi-drop Combi into white solid 1536-well plates (Grenier) and 23 nL compound was added by a pin tool. Four microliters of infected erythrocytes (2% hematocrit, 0.1% parasitemia final concentration) in culture medium were dispensed and the plates incubated for 96 hours at 37 C in 5% CO2. Two microliters of luciferase detection reagent was added and luminescence was detected by a ViewLux (PerkinElmer) reader

Structure (SMILES)	Potency
C[C@@H]1CN([C@@H](C)CO)C(=O)c2cc(NC(=O)Nc3ccccc3)ccc2O[C@@H](C)CCCCO[C@H]1CN(C)S(=O)(=O)c1ccc(C(F)(F)F)cc1	798 nM (active)
C=CCOC(=O)N(C)C[C@@H]1OCCCC[C@H](C)Oc2ccc(NC(=O)Nc3ccccc3)cc2C(=O)N([C@@H](C)CO)C[C@H]1C	252 nM (active)
C[C@@H]1CN(CCO)C(=O)c2cc(NC(=O)Nc3ccccc3)ccc2O[C@@H](C)CCCCO[C@H]1CN(C)S(=O)(=O)c1ccc(F)cc1	179 nM (active)
COCOC[C@H](C)N1C[C@@H](C)[C@H](CN(C)S(=O)(=O)c2ccc(F)cc2)OCCCC[C@H](C)Oc2ccc(NC(=O)Nc3ccccc3)cc2C1=O	8 nM (active)
C[C@@H]1CN([C@@H](C)CO)C(=O)c2cc(NC(=O)Nc3ccccc3)ccc2O[C@@H](C)CCCCO[C@H]1CN(C)C(=O)OC(C)(C)C	711 nM (active)
CC(C)NC(=O)Nc1ccc2c(c1)C(=O)N([C@@H](C)CO)C[C@@H](C)[C@H](CN(C)S(=O)(=O)c1ccc(F)cc1)OCCCC[C@H](C)O2	449 nM (active)
COc1ccc(COCCN2C[C@@H](C)[C@H](CN(C)S(=O)(=O)c3ccc(F)cc3)OCCCC[C@H](C)Oc3ccc(NC(=O)Nc4ccccc4)cc3C2=O)cc1	71.1 nM (active)
C[C@@H]1CN([C@@H](C)CO)C(=O)c2cc(NC(=O)Nc3ccccc3)ccc2O[C@@H](C)C/C=C/CO[C@H]1CN(C)S(=O)(=O)c1ccc(F)cc1	79.8 nM (active)
C[C@@H]1CN([C@@H](C)COC(=O)C(C)(C)C)C(=O)c2cc(NC(=O)Nc3ccccc3)ccc2O[C@@H](C)CCCCO[C@H]1CN(C)S(=O)(=O)c1ccc(F)cc1	5.7 nM (active)
C[C@@H]1CCCCO[C@H](CN(C)C(=O)Nc2ccc(F)cc2)[C@H](C)CN([C@@H](C)CO)C(=O)c2cc(NS(=O)(=O)c3ccccc3)ccc2O1	113 nM (active)
C=CCOC(=O)N(C)C[C@@H]1OCCCC[C@H](C)Oc2ccc(NC(=O)Nc3ccccc3)cc2C(=O)N([C@H](C)COC(=O)c2ccccc2)C[C@H]1C	504 nM (active)
Cc1noc(C)c1NC(=O)Nc1ccc2c(c1)C(=O)N(C(C)C)C[C@@H](C)[C@H](CN(C)S(=O)(=O)c1ccc(F)cc1)OCCCC[C@H](C)O2	44.9 nM (active) and 1.42 µM (active)
C=CCOC(=O)N(C)C[C@H]1OCCCC[C@H](C)Oc2ccc(NC(=O)Nc3ccccc3)cc2C(=O)N([C@@H](C)CO[Si](C)(C)C(C)(C)C)C[C@H]1C	126 nM (active)
C[C@@H]1CN([C@@H](C)COC(C)(C)C)C(=O)c2cc(NC(=O)Nc3ccccc3)ccc2O[C@@H](C)CCCCO[C@H]1CN(C)S(=O)(=O)c1ccc(F)cc1	0.8 nM (active)
COCCOCOC[C@H](C)N1C[C@@H](C)[C@H](CN(C)S(=O)(=O)c2ccc(F)cc2)OCCCC[C@H](C)Oc2ccc(NC(=O)Nc3ccccc3)cc2C1=O	11.3 nM (active)
C[C@@H]1CN(CCO[Si](C)(C)C(C)(C)C)C(=O)c2cc(NC(=O)Nc3ccccc3)ccc2O[C@@H](C)CCCCO[C@H]1CN(C)S(=O)(=O)c1ccc(F)cc1	40 nM (active)
C[C@@H]1CN([C@@H](C)COC(=O)c2ccccc2)C(=O)c2cc(NC(=O)Nc3ccccc3)ccc2O[C@@H](C)CCCCO[C@H]1CN(C)S(=O)(=O)c1ccc(F)cc1	44.9 nM (active)

Structure (SMILES)	Potency
C[C@@H]1CN([C@@H](C)CO)C(=O)c2cc(NC(=O)Nc3ccccc3)ccc2O[C@@H](C)CCCCO[C@H]1CN(C)S(=O)(=O)c1cccnc1	2830 nM (active)
C[C@@H]1CN([C@@H](C)CO[Si](C)(C)C(C)(C)C)C(=O)c2cc(NC(=O)Nc3ccccc3)ccc2O[C@@H](C)CCCCO[C@H]1CN(C)S(=O)(=O)c1ccc(F)cc1	0.6 nM (active)
COc1ccc(COC[C@H](C)N2C[C@@H](C)[C@H](CN(C)Cc3ccc(OC)cc3)OCCCC[C@H](C)Oc3ccc(NC(=O)Nc4ccccc4)cc3C2=O)cc1	449 nM (active)
C[C@@H]1CN([C@@H](C)COC(=O)c2ccccc2)C(=O)c2cc(NC(=O)Nc3ccccc3)ccc2O[C@@H](C)CCCCO[C@H]1CN(C)C(=O)OC(C)(C)C	356 nM (active)
C[C@@H]1CN([C@@H](C)CO)C(=O)c2cc(NC(=O)Nc3ccccc3)ccc2O[C@@H](C)C/C=C\CO[C@H]1CN(C)S(=O)(=O)c1ccc(F)cc1	252 nM (active)
C[C@@H]1CN(C)C(=O)c2cc(NC(=O)Nc3ccccc3)ccc2O[C@@H](C)CCCCO[C@@H]1CN(C)S(=O)(=O)c1ccc(F)cc1	1000 nM (active)
C[C@@H]1CN([C@@H](C)CN=[N+]=[N-])C(=O)c2cc(NC(=O)Nc3ccccc3)ccc2O[C@@H](C)CCCCO[C@H]1CN(C)S(=O)(=O)c1ccc(F)cc1	3.6 nM (active)
C[C@@H]1CN([C@@H](C)CO)C(=O)c2cc(N)ccc2O[C@@H](C)CCCCO[C@H]1CN(C)S(=O)(=O)c1ccc(F)cc1	63.4 nM (active)
C[C@@H]1CN([C@@H](C)CO)C(=O)c2cc(NC(=O)Nc3ccccc3)ccc2O[C@@H](C)CCCCO[C@H]1CN(C)S(=O)(=O)c1ccccc1F	449 nM (active)
C[C@@H]1CN([C@@H](C)CO)C(=O)c2cc(NC(=O)Nc3ccccc3)ccc2O[C@@H](C)CCCCO[C@H]1CN(C)Cc1ccc(C(F)(F)F)cc1	711 nM (active)
C[C@@H]1CN([C@@H](C)CO)C(=O)c2cc(Nc3nc4ccccc4o3)ccc2O[C@@H](C)CCCCO[C@H]1CN(C)S(=O)(=O)c1ccc(F)cc1	1130 nM (active)
CC(C)N1C[C@@H](C)[C@H](CN(C)S(=O)(=O)c2ccc(F)cc2)OCCCC[C@H](C)Oc2ccc(NC(=O)Nc3ccccc3)cc2C1=O	17.9 nM (active)
C[C@@H]1CN([C@@H](C)CO)C(=O)c2cc(NC(=O)Nc3ccccc3)ccc2O[C@@H](C)CCCCO[C@H]1CN(C)S(=O)(=O)c1cccc(F)c1	7.1 nM (active)
C[C@@H]1CN([C@H](C)CO[Si](C)(C)C(C)(C)C)C(=O)c2cc(NC(=O)Nc3ccccc3)ccc2O[C@@H](C)CCCCO[C@H]1CN(C)S(=O)(=O)c1ccc(F)cc1	159 nM (active)
C[C@@H]1CCCCO[C@@H](CN(C)Cc2ccc(F)cc2)[C@H](C)CN([C@@H](C)CO)C(=O)c2cc(NC(=O)Nc3ccccc3)ccc2O1	2830 nM (active)
Cc1noc(C)c1NC(=O)Nc1ccc2c(c1)C(=O)N([C@@H](C)CO)C[C@@H](C)[C@H](CN(C)S(=O)(=O)c1ccc(F)cc1)OCCCC[C@H](C)O2	79.8 nM (active)

Reference: PubChem BioAssay AID504599 (National Center for Advancing Translational Sciences (NCATS), 2011)
